The values that follow come from PubChem BioAssay (Tox21).

Structures are written as SMILES. Unmarked numbers belong to inactive results. Inconclusive results are not listed. Active and inactive are the calls of the source. The call rests on the fitted dose curve; in most records, active means well fitted curve in the direction sought with a large enough effect in the repeat runs; inconclusive means weak or mixed curves; inactive means no such curve, though single readings can be large; an effect the other way counts as inactive or inconclusive.

Experiment [1] in a line: qHTS RealTime-Glo MT Cell Viability Assay in HepG2 cells - 40 hour (AID 1224870). Further: nearly all actives have a fitted effect of over 50% in size. Summed up:
(§1)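 HepG2 cells (600/well) mixed with RealTime-Glo MT reagent, settled 5 h at 37 C/5% CO2 before compound addition. Nonlytic NanoLuc luminescence from viable-cell prosubstrate reduction read repeatedly during 40 h treatment at 37 C.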

Experiment [2] is described as follows: A CellTox Green Cytotoxicity Assay to monitor cytotoxicity in HEK293 cells - 40 hour (AID 1224871). Further: nearly all actives have a fitted effect of over 45% in size. Further: potency means the concentration at half of the fitted maximal effect. A digest of the protocol:
(§2)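 Tox21 screen in HEK293: membrane-impermeant cyanine dye fluoresces on binding dead-cell DNA; compound pinned 5 h post-seeding, plates held at 37 C, signal read repeatedly through 40 h.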

Experiment [3] is described as follows: A CellTox Green Cytotoxicity Assay to monitor cytotoxicity in HEK293 cells - 24 hour (AID 1224875). Further: nearly all actives have a fitted effect of over 45% in size. Further: potency means the concentration at half of the fitted maximal effect. On activity change: series mostly up to about 77 µM. A digest of the protocol:
as §2

A short description of experiment [4]: qHTS RealTime-Glo MT Cell Viability Assay in HepG2 cells - 32 hour (AID 1224877). Further: nearly all actives have a fitted effect of over 55% in size. Summed up: (§3)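 HepG2 suspension premixed with RealTime-Glo reagents is plated at 600 cells per well and left 5 h at 37 C/5% CO2. Compounds in DMSO then go in, and bioluminescence reflecting viable cell number is recorded over 40 h.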
The nature of experiment [5]: A CellTox Green Cytotoxicity Assay to monitor cytotoxicity in HepG2 cells - 24 hour (AID 1224878). Further: nearly all actives have a fitted effect of over 45% in size. Further: potency means the concentration at half of the fitted maximal effect. A digest of the protocol: (§4)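 Measurements at 0, 8, 16, 24, 32 and 40 h of treatment captured CellTox Green fluorescence in HepG2 cells that had been co-plated with reagent and preincubated 5 h at 37 C/5% CO2.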
The nature of experiment [6]: A CellTox Green Cytotoxicity Assay to monitor cytotoxicity in HepG2 cells - 40 hour (AID 1224879). Further: nearly all actives have a fitted effect of over 40% in size. Further: potency means the concentration at half of the fitted maximal effect. A digest of the protocol: as §4
Experiment [7] is described as follows: qHTS RealTime-Glo MT Cell Viability Assay in HEK293 cells - 0 hour (AID 1224880). Further: nearly all actives have a fitted effect of over 45% in size. Further: potency means the concentration at half of the fitted maximal effect. On activity change, negative = cytotoxicity: top concentration of the series differs between compounds. Summed up:
(§5)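 HEK293 + NanoLuc + prosubstrate, 600 cells/well; 5 h, 37 C/5% CO2; compound 23 nL in DMSO by pintool; 37 C; luminescence read at 0, 8, 16, 24, 32 and 40 h time points.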

Experiment [8] can be described thus: A CellTox Green Cytotoxicity Assay to monitor cytotoxicity in HEK293 cells - 32 hour (AID 1224881). Further: nearly all actives have a fitted effect of over 40% in size. Further: potency means the concentration at half of the fitted maximal effect. A digest of the protocol:
as §2

A short description of experiment [9]: A CellTox Green Cytotoxicity Assay to monitor cytotoxicity in HepG2 cells - 0 hour (AID 1224882). Further: nearly all actives have a fitted effect of over 35% in size. Further: potency means the concentration at half of the fitted maximal effect. A digest of the protocol:
as §4

The nature of experiment [10]: A CellTox Green Cytotoxicity Assay to monitor cytotoxicity in HepG2 cells - 32 hour (AID 1224883). Further: nearly all actives have a fitted effect of over 50% in size. Further: potency means the concentration at half of the fitted maximal effect. A digest of the protocol:
as §4

Experiment [11] in a line: qHTS RealTime-Glo MT Cell Viability Assay in HepG2 cells - 16 hour (AID 1224885). Further: nearly all actives have a fitted effect of over 50% in size. A digest of the protocol:
as §3

The nature of experiment [12]: qHTS RealTime-Glo MT Cell Viability Assay in HEK293 cells - 24 hour (AID 1224886). Further: top concentration of the series differs between compounds; nearly all actives have a fitted effect of over 50% in size. Summed up:
(§6)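 Reads taken at 0, 8, 16, 24, 32 and 40 h from the same wells. HEK293 cells (600/well) carried RealTime-Glo reagents from seeding, with compound added after a 5 h settle at 37 C.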

Experiment [13] is described as follows: qHTS RealTime-Glo MT Cell Viability Assay in HEK293 cells - 8 hour (AID 1224887). A digest of the protocol:
as §5

A short description of experiment [14]: A CellTox Green Cytotoxicity Assay to monitor cytotoxicity in HEK293 cells - 16 hour (AID 1224888). Further: nearly all actives have a fitted effect of over 35% in size. Further: potency means the concentration at half of the fitted maximal effect. A digest of the protocol:
as §2

A short description of experiment [15]: qHTS RealTime-Glo MT Cell Viability Assay in HepG2 cells - 0 hour (AID 1224889). Further: nearly all actives have a fitted effect of over 50% in size. A digest of the protocol:
as §3

The nature of experiment [16]: qHTS RealTime-Glo MT Cell Viability Assay in HEK293 cells - 40 hour (AID 1224874). Further: nearly all actives have a fitted effect of over 50% in size. The note with it: RealTime-Glo luminescence; max response: active compounds read low. A digest of the protocol: as §5
Experiment [17] in a line: A CellTox Green Cytotoxicity Assay to monitor cytotoxicity in HepG2 cells - 16 hour (AID 1224876). Further: nearly all actives have a fitted effect of over 45% in size. Further: potency means the concentration at half of the fitted maximal effect. A digest of the protocol: as §4
Experiment [18] can be described thus: A CellTox Green Cytotoxicity Assay to monitor cytotoxicity in HEK293 cells - 8 hour (AID 1224884). Further: nearly all actives have a fitted effect of over 35% in size. Summed up: as §2
Experiment [19] in a line: qHTS RealTime-Glo MT Cell Viability Assay in HEK293 cells - 16 hour (AID 1224872). A digest of the protocol:
as §6

The nature of experiment [20]: qHTS RealTime-Glo MT Cell Viability Assay in HepG2 cells - 8 hour (AID 1224873). Further: nearly all actives have a fitted effect of over 55% in size. A digest of the protocol:
as §1
On the % scale 0 is the no-effect control and ±100 the full control effect.

Turning to `CCC(C)COC(=O)CC(C)C` (stereo unspecified), the Potency result in experiment [1], in experiment [2], in experiment [3], in experiment [4], in [7] and in experiment [8] was “inactive” throughout. Further, the Potency result in [9], in [11], in experiment [12], in [13], in [14] and in experiment [15] was “inactive” throughout. The Potency in [5] is 54.9 µM (active); in experiment [6] it was 49 µM (active); in experiment [10] it was 54.9 µM (active).

Turning to `C=CC(C)(CCC=C(C)C)OC(=O)CC(C)C` (stereo unspecified), the Potency result in experiment [1], in [2], in experiment [3], in experiment [17], in experiment [4] and in [6] was “inactive” throughout. Moreover, the Potency result in experiment [7], in experiment [8], in experiment [9], in experiment [10], in experiment [18] and in experiment [11] was “inactive” throughout. Also, the Potency result in experiment [12], in experiment [13], in experiment [14] and in [15] was “inactive” in each case. Further, in [16], the max response is 7.92%.

Consider `CCCCC(CC)COP(=O)(O)O` (stereo unspecified), for which the Potency entry in experiment [1], in [19], in experiment [17], in experiment [4], in [5] and in [6] was “inactive” throughout. Moreover, the Potency entry in experiment [7], in experiment [9], in experiment [10], in experiment [18], in [11] and in experiment [13] was “inactive” each time. Further, the Potency result in experiment [15] is “inactive”.

Consider `C(=C\c1ccccc1)/c1ccccc1`, for which the Potency entry in experiment [1], in experiment [19], in experiment [20], in experiment [17], in experiment [4] and in experiment [5] was “inactive” in each case. Also, the Potency entry in [6], in experiment [7], in experiment [9], in experiment [10], in experiment [18] and in experiment [11] was “inactive” throughout. Moreover, the Potency entry in experiment [12], in experiment [13] and in [15] was “inactive” in each case. The max response in experiment [16] is 7.61%.

Consider `C=CC(=O)OCC1CC2CC1C1CCC(COC(=O)C=C)C21` (stereo unspecified), for which the Potency is 49 µM (active) in experiment [2]; 49 µM (active) in experiment [3]; 49 µM (active) in experiment [5]; 38.9 µM (active) in experiment [6]; 49 µM (active) in [8]; 43.6 µM (active) in experiment [10]. For the same compound, the Potency entry in [17], in experiment [7], in experiment [9], in [13] and in [14] was “inactive” each time.

For the compound `O=C1C(=O)c2ccccc2C(O)=C1C1CCC(c2ccc(Cl)cc2)CC1` (stereo unspecified), the Potency entry in [1], in experiment [20], in experiment [3], in experiment [17], in [4] and in experiment [5] was “inactive” in each case. Also, the Potency entry in [8], in experiment [9], in experiment [10], in [18], in experiment [11] and in experiment [12] was “inactive” in each case. The Potency entry in [13] and in [14] was “inactive” in each case. Also, the Potency in experiment [7] was 7.56 µM (active).

For `NC1[C@H]2CN(c3nc4c(cc3F)c(=O)c(C(=O)O)cn4-c3ccc(F)cc3F)C[C@@H]12` (stereo partly specified), the Potency result in experiment [1], in experiment [19], in experiment [17], in [4], in experiment [5] and in experiment [6] was “inactive” each time. The Potency entry in [7], in experiment [8], in [9], in [10], in [11] and in [12] was “inactive” each time. For the same compound, the Potency entry in [13] and in experiment [15] was “inactive” each time. In [16], the max response was -27.4%.

With `Cc1cc(=O)c2c(O)c3c(O)cc(=O)c4c3c3c(cc(O)c1c23)C(C)(C)C=4O`, the Potency in [2] was 4.65 µM (active); in [3] it was 5.22 µM (active); in experiment [17], 4.65 µM (active); in experiment [5], 4.65 µM (active); in [6], 3.69 µM (active); in experiment [8] it was 5.22 µM (active). Besides, the Potency in experiment [9] was 4.65 µM (active); in [10] it was 4.14 µM (active); in [14], 7.37 µM (active). Moreover, in experiment [20], the viability change, negative = cytotoxic is -10.2% [at 15.8 µM]. For the same compound, the activity change, negative = cytotoxicity was 0.327% [at 15.8 µM] in [7], 3.53% [at 15.8 µM] in [13] and -2.14% [at 15.8 µM] in experiment [15]. The activity change, negative = cytotoxic in experiment [11] was -19% [at 15.8 µM].
